Shown are actives, neighbours in structure and some others; about 3.9% of the full set was active somewhere.
TWEAK-Fn14 inh: blocks TWEAK-Fn14 interaction in a reporter cell assay; TWEAK-stimulated Fn14 reporter cells, luciferase luminescence, 8 h; inhibition, % at 10 µM; 2% of 360,000 active; AID 1159606; in the data active = inhibition above about 50%
KKLEB tox: reduces viability of KKLEB cystic fibrosis airway cells; KKLEB CF airway cells viability, ATPlite luminescence, overnight; active compounds read low; cells stimulated with P. aeruginosa culture filtrate; activity change (cytotoxicity), % at 5 µM; 0.36% of 360,000 active;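 active = corrected activity change at or below -50% at 5 µM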
Peg3 promoter: Peg3 promoter activity inhibition. 1.7% of 360,000 active. AID 588405. inhibition, % at 20 µM. HeLa PEG-Prom luciferase reporter, luminescence, overnight;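 active = inhibition of at least 50% at 20 µM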
HIF-2a block: inhibitors of HIF-2a | inhibition, % at 18.8 µM | 786-0 RCC cells HIF-2a reporter, luciferase luminescence, overnight | 0.72% of 360,000 active;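 active = inhibition of the luminescence signal of 40% or more relative to plate controls, in a single-dose primary screen at 18.75 µM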
CF NFkB block: inhibitors of cystic fibrosis induced NF-kB; KKLEB NF-kB-GFP reporter, PAF-induced, GFP fluorescence overnight; inhibition, % at 5 µM; 0.86% of 360,000 active; AID 588850;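 active = at least 50% inhibition at 5 µM, scaled per plate between neutral and stimulator controls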;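 note: PAF is a Pseudomonas aeruginosa culture filtrate used as stimulus; plate controls were PAF-stimulated DMSO wells for no effect and unstimulated DMSO wells for full effect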
TROY signal inh: inhibitors of TROY-dependent NF-kB signaling | Q293 LMP1-TROYcd NF-kB luciferase reporter, 4 h | inhibition, % at 10 µM | 0.98% of 360,000 active;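 active = compounds whose plate-normalised and pattern-corrected inhibition of the luciferase reporter signal at the single screening dose is 50% or more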
An asterisk follows results filed as active; · = not tested or not shown.

SMILES	TWEAK-Fn14 inh	KKLEB tox	Peg3 promoter	HIF-2a block	CF NFkB block	TROY signal inh
CC1(C)CC(=O)C2=C(C1)Nc1ccccc1[S@]2=O	-6	3	-2	13	4	2
CC1OC(CC(=O)O)CC2=C1C(=O)c1c(O)cccc1C2=O (configuration not stated)	106*	-105*	100*	87*	101*	64*
NC(Cc1ccc(C(F)(F)F)cc1)c1csc(Nc2ccc(C(=O)c3ccccc3)cc2)n1 (configuration not stated)	9	-11	97*	-15	-6	26
Cc1ccc2nc(-c3ccc(NC(=O)C4CCCO4)cc3)[nH]c2c1 (configuration not stated)	70*	7	-31	-46	-3	44
COc1ccc(N2C(=O)Cc3ccccc3C2=O)cc1	-8	-6	6	25	10	-14
COc1ccc(CN2CCOCC2)cc1Br	-8	2	7	1	-3	11
COc1ccc(-c2cc(=O)c3c(O)cc(O)cc3o2)cc1	35	-7	-358	-121	68*	39
C=CCn1c(SCC(=O)Nc2sccc2C(N)=O)nc2sc(C)c(C)c2c1=O	49	7	47	-2	-7	51*
CN1C(=O)/C(=C\c2cc(N=Nc3ccccc3)ccc2O)SC1=S	50	-36	-26	-33	50*	26
CCOc1cc(CNCCO)cc(Br)c1OCc1cccs1	11	-29	14	-29	14	25
C=C1C(=O)O[C@H]2[C@H]1[C@H](OC(=O)/C(C)=C\C)C[C@]1(CO1)[C@@H]1[C@H](OC(C)=O)C=C(C)[C@]21O	16	15	14	4	-2	11
COc1ccc(CN(C)C(=O)c2cc(-c3ccccc3)nc3ccc(C)cc23)c(OC)c1	53*	-10	98*	-35	12	11
Cc1nc2c(cnn2-c2ccccc2Cl)c(=O)n1-c1ccc(N2CCC(C)CC2)cc1	-7	-12	32	9	-16	7
C/C=C(/C)C(=O)OC1CC(C)(C)C[C@H]2C3=CC[C@@H]4[C@@]5(C)CCC(O[C@@H]6O[C@@H](C(=O)O)[C@@H](O)C(O[C@@H]7OC[C@H](O)[C@@H](O)[C@@H]7O[C@@H]7OC(CO)C(O)[C@@H](O)[C@@H]7O)C6O[C@@H]6OC(CO)C(O)C(O)C6O)[C@@](C)(CO)[C@@H]5CC[C@]4(C)[C@]3(C)CC(O)[C@@]12CO (some centres not stated)	-12	12	-5	24	4	0
COc1ccc(CNC(=O)CSc2nnc3c(n2)[nH]c2ccc(F)cc23)cc1	13	-10	12	-8	6	-6
O=C(CCCC(=O)Nc1cccc(Br)c1)N/N=C/c1cc([N+](=O)[O-])ccc1O	33	-12	49	11	35	13
O=[N+]([O-])c1ccc(Cl)c(S(=O)(=O)Nc2cccc(-c3ccc(N4CCOCC4)nn3)c2)c1	-23	-10	-171	-218	-34	-28
CCCNC(=O)c1ccccc1C(=O)NCCC	89*	-2	11	13	9	2
COc1ccc(-c2cc(CNc3nc(NC(C)C)nc4cc(-c5ccccc5)sc34)on2)cc1	-41	-20	78*	-23	-28	-44
CCOc1ccc(NS(=O)(=O)c2ccc(C(=O)N3CCCC3)cc2)cc1	-11	5	10	7	-5	-29
Cc1ccc(/C=N\NC(=O)c2csnn2)cc1	50*	10	-202	-138	1	9
Cc1ccc(C(=O)NN=CC(=O)c2ccccc2)c(C)c1	65*	-4	-222	-213	-3	52*
COC(=O)/C=C/C(=O)Nc1cccc(C(F)(F)F)c1	51*	-45	34	-7	27	-6
CCOC(=O)C(=O)C1=C(N2CCOCC2)/C(=C\c2ccc(F)cc2)CC1	-3	4	-27	-9	-10	5
COC(=O)c1cn(NC(=O)C2CCC(C)CC2)c(=O)c2ccccc12 (configuration not stated)	-4	5	4	2	3	2
COc1ccc(C(=O)CSC(=S)N2CCCCC2)cc1	60*	-24	-146	-218	7	12
CCc1ccccc1-n1c(SCC(=O)Nc2ccc3c(c2)OCCO3)nc2[nH]ncc2c1=O	88*	2	35	40	-11	80*
CCOc1ccccc1C1CC(=O)Nc2cc3c(cc21)OCCO3 (configuration not stated)	17	-34	4	21	20	23
Cn1c(=O)n(CCCOc2ccc(Br)cc2)c2ccccc21	-28	-1	-61	-68	8	-1
